The results in this text go back to article PMC4336329 (PLoS ONE, 2015).

The whole screen tested about 310,000 compounds, of which about 14,000 (4.5%) showed an effect of 50% or more. The effect is printed as a negative number. The entries come from a sample that favours strong results as a whole.
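Also: peak tail current of the secondary pulse compared with the same well before compound.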

Sequence of human ether-à-go-go-related gene (hERG) potassium channel (Q12809 whole entry, looked up): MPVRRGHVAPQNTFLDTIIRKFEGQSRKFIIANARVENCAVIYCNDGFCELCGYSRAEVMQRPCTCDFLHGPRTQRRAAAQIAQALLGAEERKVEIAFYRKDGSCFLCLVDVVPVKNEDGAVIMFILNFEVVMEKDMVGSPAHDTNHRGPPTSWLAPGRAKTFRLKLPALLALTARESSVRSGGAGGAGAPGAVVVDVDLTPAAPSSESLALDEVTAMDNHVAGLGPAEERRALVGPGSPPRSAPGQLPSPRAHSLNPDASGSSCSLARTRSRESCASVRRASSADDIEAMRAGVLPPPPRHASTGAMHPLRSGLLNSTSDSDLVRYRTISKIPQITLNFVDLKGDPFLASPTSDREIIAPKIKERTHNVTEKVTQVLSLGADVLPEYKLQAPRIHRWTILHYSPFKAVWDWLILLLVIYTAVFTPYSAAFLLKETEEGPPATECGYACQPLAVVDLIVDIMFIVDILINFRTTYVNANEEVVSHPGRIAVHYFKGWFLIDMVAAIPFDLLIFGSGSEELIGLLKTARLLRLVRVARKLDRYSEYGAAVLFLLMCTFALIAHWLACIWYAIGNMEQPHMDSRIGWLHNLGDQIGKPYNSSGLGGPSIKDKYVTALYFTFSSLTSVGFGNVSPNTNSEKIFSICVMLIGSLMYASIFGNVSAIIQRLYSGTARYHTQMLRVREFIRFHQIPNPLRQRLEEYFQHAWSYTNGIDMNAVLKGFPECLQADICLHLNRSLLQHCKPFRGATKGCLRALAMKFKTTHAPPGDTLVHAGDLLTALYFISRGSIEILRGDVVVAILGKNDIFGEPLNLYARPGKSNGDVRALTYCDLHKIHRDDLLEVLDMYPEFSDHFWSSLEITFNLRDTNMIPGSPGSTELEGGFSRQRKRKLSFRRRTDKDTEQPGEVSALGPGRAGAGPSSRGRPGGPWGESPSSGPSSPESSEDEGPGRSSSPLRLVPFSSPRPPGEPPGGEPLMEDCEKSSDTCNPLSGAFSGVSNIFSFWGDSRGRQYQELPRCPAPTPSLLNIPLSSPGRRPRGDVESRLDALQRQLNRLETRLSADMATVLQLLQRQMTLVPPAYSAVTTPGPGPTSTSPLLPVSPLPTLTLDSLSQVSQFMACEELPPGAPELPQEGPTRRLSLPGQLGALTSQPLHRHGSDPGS

The test has as its target human ether-à-go-go-related gene (hERG) potassium channel (human, UniProt Q12809). Briefly: primary screen, population patch clamp on CHO cells stably expressing hERG; higher = less effect of the substance. The protocol:
Briefly, Chinese hamster ovary (CHO) cells stably expressing the hERG channel were dislodged from tissue culture flasks and dispensed into PPC plates. […] During the recording, background leak currents were estimated by a 100 ms step to -80 mV from an initial holding potential of -70 mV and subtracted from the subsequent current measurement. The campaign was conducted in two phases using slight differences in recording protocol. In the first phase, the initial voltage pulse used a 100 ms step to -30 mV from a holding potential of -70 mV, a 2 s conditioning step to +25 mV, and a 2 s test step to -30 mV. During the second phase of the screen, the potential during the conditioning step was raised to +45 mV. In both phases of the campaign, a secondary voltage pulse was applied using the same parameters as the second phase initial pulse. The initial and secondary pulses were applied in the absence of compound, and upon application of 1 μM and 10 μM test concentrations. […]
As to `CCOC(=O)c1oc2ccccc2c1NC(=O)c1ccc(S(=O)(=O)N(C)C)cc1`, the “hERG current change (%, negative = inhibition) at 10uM” value stood at 13%. Turning to `CCN(CC)CCn1c(N)c(S(=O)(=O)c2ccccc2)c2nc3ccccc3nc21`, the “hERG current change (%, negative = inhibition) at 10uM” value is recorded as -49.4%. As for `Cc1c(C(=O)Oc2cccc3cccnc23)oc2ccccc12`, the “hERG current change (%, negative = inhibition) at 10uM” value worked out at -4.01%.

`CCCN(Cc1nc(-c2ccc(Cl)cc2)no1)CC1CCCO1` (stereo not drawn): the “hERG current change (%, negative = inhibition) at 10uM” value was -8.15%.

Consider `O=C(OCC(=O)N1CCCc2ccccc21)c1cccc(C(F)(F)F)c1`, for which the “hERG current change (%, negative = inhibition) at 10uM” value was -6.7%. For the compound `COc1ccc(/C=C/CN2CCN(CCc3ccccc3)C(CCO)C2)cc1` (stereo not drawn), the “hERG current change (%, negative = inhibition) at 10uM” value is -71.9%.

For `COc1ccc(CC(=O)N2CC(C)CC(C)C2)cc1OC` (stereo not drawn), the “hERG current change (%, negative = inhibition) at 10uM” value is listed as 5.21%.

With `CC1CCC(NCCNC(=O)c2ccco2)CC1` (stereo not drawn), the “hERG current change (%, negative = inhibition) at 10uM” value is 11.8%. In the case of `COc1ccccc1N1CCN(c2cc(N3CCCC3)nc(C)n2)CC1`, the “hERG current change (%, negative = inhibition) at 10uM” value is -65.3%. In the case of `C[C@]12C(=O)N(c3ccc(F)cc3)C(=O)N1[C@@H]1c3ccccc3OC[C@@H]1[C@H]2c1ccccc1`, the “hERG current change (%, negative = inhibition) at 10uM” value is listed as 7.01%. The figure for `COc1ccc(-n2c(N)c(C(=O)NCc3ccco3)c3nc4ccccc4nc32)cc1OC` is 16.7%. Turning to `O=C(NCc1ccco1)c1ccc(Cl)c(S(=O)(=O)N2CCOCC2)c1`, the “hERG current change (%, negative = inhibition) at 10uM” value stood at -7.4%. Regarding `COc1ccc(S(=O)(=O)N2CCCC(C(=O)NCC3CCCO3)C2)cc1OC` (stereo not drawn), the “hERG current change (%, negative = inhibition) at 10uM” value is listed as 11%. Turning to `COc1ccc(/C(C)=N/Nc2nc3ccccc3n3cnnc23)cc1OC`, the “hERG current change (%, negative = inhibition) at 10uM” value is reported as -19.4%. Turning to `Cc1c(Cl)cccc1-n1c(SCC(=O)N(C)Cc2ccccc2)nnc1-c1ccncc1`, the “hERG current change (%, negative = inhibition) at 10uM” value was found to be -49.5%. With `COc1ccccc1NC(=S)N(Cc1ccc(C)cc1)Cc1ccccn1`, the “hERG current change (%, negative = inhibition) at 10uM” value is -39.1%. For `COCCN(CC(=O)NCc1ccc(OC)cc1)C(=O)CCC(=O)Nc1nccs1`, the “hERG current change (%, negative = inhibition) at 10uM” value is reported as -8.1%. Regarding `COc1ccc(Cl)cc1NC(=O)CSc1nnc(Cc2cccn2C)n1-c1ccc(F)cc1`, the “hERG current change (%, negative = inhibition) at 10uM” value worked out at -34.6%.

`O=C(c1cc(-c2cccnc2)nc2ccc(Cl)cc12)N1CCN(S(=O)(=O)c2cccs2)CC1`: the “hERG current change (%, negative = inhibition) at 10uM” value is given as -4.28%. The figure for `O=Cc1sc(Nc2ccccc2)nc1Cl` is -13.1%. Consider `O=C(NCc1cccs1)C1CCN(S(=O)(=O)c2ccccc2F)CC1`, for which the “hERG current change (%, negative = inhibition) at 10uM” value is reported as 10.4%. Turning to `O=C(CN(Cc1ccc(F)cc1)C(=O)CCC(=O)Nc1nccs1)NCc1ccccc1`, the “hERG current change (%, negative = inhibition) at 10uM” value is -35.6%. Regarding `COc1ccc(C(=O)NCC(=O)NCC2(N(C)C)CCCCC2)cc1OC`, the “hERG current change (%, negative = inhibition) at 10uM” value was determined as 3.45%. In the case of `CN1C(=O)C(=Cc2ccc(N3CCCCCC3)cc2)C(=O)N(C)C1=O`, the “hERG current change (%, negative = inhibition) at 10uM” value is reported as 13.1%. `O=C(COc1ccccc1)N1CCN(C(=O)c2cccs2)CC1`: the “hERG current change (%, negative = inhibition) at 10uM” value is listed as -13.4%.

As to `Cc1cccc(N2CCN(CC(=O)Nc3ccccc3[N+](=O)[O-])CC2)c1C`, the “hERG current change (%, negative = inhibition) at 10uM” value is given as -0.256%. As for `O=C(NCc1ccccc1)C1=C[C@H](c2coc3ccccc3c2=O)C[C@H](OCCCCO)O1`, the “hERG current change (%, negative = inhibition) at 10uM” value is listed as -55.4%.

As for `CC(Oc1ccc(Cl)cc1Cl)C(=O)NCCCn1ccnc1` (stereo not drawn), the “hERG current change (%, negative = inhibition) at 10uM” value was -28%.

In the case of `Cc1cc(N/N=C\c2ccccc2)nc(-c2ccccc2O)n1`, the “hERG current change (%, negative = inhibition) at 10uM” value is given as 4.95%. Turning to `O=C(CNC(=O)c1ccco1)OCc1ccc(C(=O)Oc2ccccc2)cc1`, the “hERG current change (%, negative = inhibition) at 10uM” value is recorded as -73.6%. With `Cc1cc(C(=O)CCl)c(C)n1-c1cccc(S(=O)(=O)N2CCOCC2)c1`, the “hERG current change (%, negative = inhibition) at 10uM” value is given as -77.4%.

For the compound `O=C(CCc1nnc2ccc(N3CCC4(CC3)OCCO4)nn12)Nc1ccc(F)cc1`, the “hERG current change (%, negative = inhibition) at 10uM” value was -40.2%. As for `Cn1c(=O)n(Cc2ccccc2Br)c2ccccc21`, the “hERG current change (%, negative = inhibition) at 10uM” value was -10.3%. The figure for `Br.N=c1n(CCN2CCOCC2)c2ccccc2n1CC(=O)c1ccc(Cl)c(Cl)c1` is -73.2%; for `COc1ccc(C(CNC(=O)c2ccc(NS(=O)(=O)c3ccc(F)c(C)c3)cc2)N(C)C)cc1` (stereo not drawn) it is -25.8%. Regarding `CCOc1ccc(NC(=O)N2C[C@H]3C[C@@H](C2)c2cccc(=O)n2C3)cc1`, the “hERG current change (%, negative = inhibition) at 10uM” value is recorded as 8.54%. For `Cc1ccc2oc(/N=C(\N)NC(=O)C(C)(C)C)nc2c1`, the “hERG current change (%, negative = inhibition) at 10uM” value is given as 4.85%. On to `CCC1CCCCN1C(=O)CCS(=O)(=O)c1ccccc1` (stereo not drawn), for which the “hERG current change (%, negative = inhibition) at 10uM” value was 13.7%. For the compound `CN1CCN(c2ccc(NC(=S)NC(=O)c3cccc4ccccc34)cc2)CC1`, the “hERG current change (%, negative = inhibition) at 10uM” value is -51%.

On to `Cc1cc2cc(CN(CCCO)S(=O)(=O)c3cccc4nsnc34)c(=O)[nH]c2cc1C`, for which the “hERG current change (%, negative = inhibition) at 10uM” value was 0.493%. With `CCc1ccccc1NC(=O)c1ccc(CN2CCC(Cc3ccccc3)CC2)cc1`, the “hERG current change (%, negative = inhibition) at 10uM” value is reported as -50.8%. As to `CCOC(=O)N1CCC(NC(=O)CC2C(=O)NCCN2Cc2ccccc2F)CC1` (stereo not drawn), the “hERG current change (%, negative = inhibition) at 10uM” value is listed as 11.8%. `O=C(Nc1cccc(Cl)c1)NC1CC2CCC1C2` (stereo not drawn): the “hERG current change (%, negative = inhibition) at 10uM” value is given as 9.69%. Consider `CCOC(=O)N1CCN(c2cccc(C)c2C)CC1`, for which the “hERG current change (%, negative = inhibition) at 10uM” value is given as -2.36%. With `COc1ccc(S(=O)(=O)N2CC(=O)Nc3ccccc32)cc1`, the “hERG current change (%, negative = inhibition) at 10uM” value was -6.04%.
